# Assay results from paper PMC7819943, “Rice protein-binding microarrays: a tool to detect cis-acting elements near promoter regions in rice”.
# Over roughly 35,000 sequences, “fluorescence intensity (a.u.)” has its median near 10,000; the highest 2% begin near 52,000. For the sample, the highest values were picked, then their nearest neighbours and some sequences at random.
# Target: T1, OsWOX13 (Oryza sativa, UniProt Q5QMM3 1-267)
# T1 sequence: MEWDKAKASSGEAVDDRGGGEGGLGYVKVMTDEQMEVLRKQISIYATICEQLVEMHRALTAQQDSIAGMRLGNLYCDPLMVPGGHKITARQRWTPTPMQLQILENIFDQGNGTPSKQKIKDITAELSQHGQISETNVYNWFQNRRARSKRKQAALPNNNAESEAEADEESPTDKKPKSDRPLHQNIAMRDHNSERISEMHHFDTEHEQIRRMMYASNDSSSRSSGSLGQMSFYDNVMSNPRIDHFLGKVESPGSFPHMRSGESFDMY
# Test: protein-binding microarray (RPBM); PBS, 2% BSA, 51.3 ng/ul salmon testes DNA, 50 uM zinc acetate, 200 nM TF, 25 C, 1 h; high values mean tight binding
# Conditions: protein: recombinant; tags: N-terminal polyhistidine and DsRed monomer fusion (pET32a); label: CyDye5-dUTP incorporated in the synthesized complementary strand; 3' TTTTT single-stranded linker to array surface; dsDNA, one strand shown
# Summary of the method: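 A custom Agilent array was converted to double-stranded form by primer extension with Cy5-dUTP and blocked with 2% BSA. Protein at 200 nM in PBS with 2% BSA, salmon testes DNA and 50 µM zinc acetate was applied for 1 h at 25 °C, followed by washing. The proteins were polyhistidine–DsRed N-terminal fusions of transcription factors, expressed in E. coli BL21-CodonPlus and Ni–NTA-purified. The binding signal is per-feature fluorescence intensity (arbitrary units) from an Axon 4000B scanner.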
row,Sequence,binding signal
1,ACAATGATTGATTAATGTTTGATAGTAACAGCCATGAGAGCGGAGTCACCTAGTGCAG,58800 fluorescence intensity (a.u.)
2,CTACCTTTAATTAGCTTTGCCATAAACGACGTGGGAGTATCGGAGTCACCTAGTGCAG,10300 fluorescence intensity (a.u.)
3,CAACTAAACTTTTAATTTTAGCATAAACTAAACAGACCCACGGAGTCACCTAGTGCAG,5430 fluorescence intensity (a.u.)
4,CTGGTTCTTGATTATTATTAGGATTAGTTTGTTCCTTTGTCGGAGTCACCTAGTGCAG,16900 fluorescence intensity (a.u.)
5,CGATGATTGTAATCTCATTGAACAGATGATCCTTCAGGATCGGAGTCACCTAGTGCAG,52400 fluorescence intensity (a.u.)
6,ATTGATTGTAGCCAAAATAAATTTTACTAAATTTTGCCAACGGAGTCACCTAGTGCAG,32500 fluorescence intensity (a.u.)
7,TCCAGTGATTAATCTCTTCTCCATCTCTGCCCTGCACCCTCGGAGTCACCTAGTGCAG,21400 fluorescence intensity (a.u.)
8,TCAAAATTGGAAGTTTTGTTGAAATTGAAACAATGTGATGCGGAGTCACCTAGTGCAG,19500 fluorescence intensity (a.u.)
9,TTTGACCTTTGTTCTGATTGCTACAACGAGGGAAAGTTTACGGAGTCACCTAGTGCAG,4690 fluorescence intensity (a.u.)
10,TGGATTGAGATATTTATTTATGATGATCACATCTGCACCTCGGAGTCACCTAGTGCAG,9980 fluorescence intensity (a.u.)
11,AATTGTCCCTGATTGACACCTCTTACTTGACCCTTCTTTCCGGAGTCACCTAGTGCAG,42600 fluorescence intensity (a.u.)
12,TTTCAAATCTCAAATTGAAAGTTTTCAAAATTTTCAAATCCGGAGTCACCTAGTGCAG,3760 fluorescence intensity (a.u.)
13,CCCTAATCCCATTTAATCAGCACAGCTTCTTAATTACTCCCGGAGTCACCTAGTGCAG,6810 fluorescence intensity (a.u.)
14,CTGAAATGATTTTCATTTGATTCAAATGGGCCTAAGAATTCGGAGTCACCTAGTGCAG,17200 fluorescence intensity (a.u.)
15,ATGATTGATTTGGGTAACATACCAAACACCAAACAGTTCACGGAGTCACCTAGTGCAG,56600 fluorescence intensity (a.u.)
16,CGCTAAAATTAAAAGTTTGATTGAAATTAGAACGATGTAACGGAGTCACCTAGTGCAG,30300 fluorescence intensity (a.u.)
17,AGTCATCAAAATTACGCATGTAATTAGTATATATAATTATCGGAGTCACCTAGTGCAG,9910 fluorescence intensity (a.u.)
18,CTCTACAGTAAATCAAACAGTAATCACACTCCAAACAAAACGGAGTCACCTAGTGCAG,5420 fluorescence intensity (a.u.)
19,TAAATTTTGACTGATAAGTATAAGTATAAGCGAAAAGATTCGGAGTCACCTAGTGCAG,12400 fluorescence intensity (a.u.)
20,TTCGTAAATTTGATCGAATTTGGCTTTTAGACGCTGGACACGGAGTCACCTAGTGCAG,19200 fluorescence intensity (a.u.)
21,AACTTAATTTGATAAGAAAATTTAGTGGAGTCACCACAAGCGGAGTCACCTAGTGCAG,44100 fluorescence intensity (a.u.)
22,TGAAATTAATTTGATGTGATAGATTTCTAGGTTTTCTTTGCGGAGTCACCTAGTGCAG,64300 fluorescence intensity (a.u.)
23,TGGCCGGTGATTTACCGTACTAGTGATGTATGCGTGCAAACGGAGTCACCTAGTGCAG,3650 fluorescence intensity (a.u.)
24,CCAATTGACTATATATAACATAGTACTTGCTAGCTTAATTCGGAGTCACCTAGTGCAG,3640 fluorescence intensity (a.u.)

row,Sequence,binding signal
1,TGTGGGATGGATTTGTGGTGATTGAGAGGGTTTGAAAGGGCGGAGTCACCTAGTGCAG,15700 fluorescence intensity (a.u.)
2,AAATATTATAATTGATTGTCGATGAAACATCGGGTTGTACCGGAGTCACCTAGTGCAG,46200 fluorescence intensity (a.u.)
3,TTCCGATTGAGGAATGTTATTCACACAAGCGCAGGAGATGCGGAGTCACCTAGTGCAG,4130 fluorescence intensity (a.u.)
4,AATCTTTTCTTAATTCTATAATTATCCTTAACGAATTAGTCGGAGTCACCTAGTGCAG,4150 fluorescence intensity (a.u.)
5,CATGATTAATCAAGTTAATTATTATACACTAAATATTGGACGGAGTCACCTAGTGCAG,59600 fluorescence intensity (a.u.)
6,TAGGTGACAGTTTATTTAATGCTATTGACACTATTCTAGCCGGAGTCACCTAGTGCAG,8640 fluorescence intensity (a.u.)
7,CTCTCGCTCGCCATGATTGATCGAGCTCCACCTGCCAATTCGGAGTCACCTAGTGCAG,12900 fluorescence intensity (a.u.)
8,AATAATGATAACTGATAAGGGTTTGTTTAGTCTGGATGAACGGAGTCACCTAGTGCAG,18800 fluorescence intensity (a.u.)
9,ATCCCTAATACGATTTACATGATTAGAGGAGAGACAATTTCGGAGTCACCTAGTGCAG,4470 fluorescence intensity (a.u.)
10,GTTGATGATGTGGCTTCTTGCTTGTCTTGCTTTATAGGAGCGGAGTCACCTAGTGCAG,5720 fluorescence intensity (a.u.)
11,CTTGTCAATCTACAGAGAGTCCACGAGTTAGTAGTATGTGCGGAGTCACCTAGTGCAG,8690 fluorescence intensity (a.u.)
12,ATATAAATCAAATTTACAACTTTGCTGTAGCTATAATTTGCGGAGTCACCTAGTGCAG,7160 fluorescence intensity (a.u.)
13,ATAATAAATATATTTACATTTAGACCCTCGATGTGTCATCCGGAGTCACCTAGTGCAG,3230 fluorescence intensity (a.u.)
14,TAAGCCTAATTAGTCTATGATTAGCCATAAGTGCTACAGTCGGAGTCACCTAGTGCAG,37800 fluorescence intensity (a.u.)
15,ATGAATTGTTAATTTTGCAAGCTGAACTTCTCATGTTTGGCGGAGTCACCTAGTGCAG,11100 fluorescence intensity (a.u.)
16,TGTGTCATGTTCTGATTGGCTGTGGTTGGTTTGATTTTCTCGGAGTCACCTAGTGCAG,21100 fluorescence intensity (a.u.)
17,ATGATGATTGACTTATGTGAATATATTGTCTATATATGCACGGAGTCACCTAGTGCAG,60300 fluorescence intensity (a.u.)
18,ATTAACTATAATTATCGGCTGCAATCTAATTCGAATGTAGCGGAGTCACCTAGTGCAG,30300 fluorescence intensity (a.u.)
19,TAATTGATTAGCAGTAAGGTATTGGTTGTCCAATCTTGCTCGGAGTCACCTAGTGCAG,58400 fluorescence intensity (a.u.)
20,CTAATTAGGTCCAGGACATTAAATGGGTTGATTACGTCACCGGAGTCACCTAGTGCAG,8450 fluorescence intensity (a.u.)
21,TGGAGTGGTGATTTGCTCTCTCTTGAGTGTTGATTAGTGGCGGAGTCACCTAGTGCAG,9250 fluorescence intensity (a.u.)
22,TTTACTAAGCAATCAAGATAACCTGATGTGCCTATCCATCCGGAGTCACCTAGTGCAG,10200 fluorescence intensity (a.u.)
23,ACACACAGCGGCAAAATTGACACATTACACATCAGGAATCCGGAGTCACCTAGTGCAG,5060 fluorescence intensity (a.u.)
